Data: PubChem BioAssay AID1159580 (chemical genetic matrix, 2015)
The whole screen tested about 5,500 compounds, of which about 2,000 (36%) were called active. Another 18% or so got no clear call; they are omitted. Cut-off read from the data, not from the text of the source: active = normalized growth mostly below about 0.91 (no sharp cut-off); inconclusive = no clear call, values can overlap the other calls; inactive = mostly above about 0.92. The list shows a part of the results.

Test: chemical genetic growth profiling, strain panel (AID 1159580);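 note: tested at 20 µM; growth read once vehicle control cultures reached saturation at 30 °C; 1 = growth at the plate median or of vehicle wells; lower values mean less growth of the strain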
Details: growth OD

Measured: normalized growth

C[C@@H]1C(=O)OC2[C@H](O)C34[C@@H]5OC(=O)[C@@]3(O[C@@H]3OC(=O)[C@H](O)[C@@]34[C@H](C(C)(C)C)[C@H]5O)[C@]21O (some centres undefined)
inactive: S. cerevisiae deletion strains, locus YJR066W, strain TOR1, hits give low values 0.958 | S. cerevisiae deletion strains, locus YKL009W, strain mrt4, hits give low values 1.02 | S. cerevisiae deletion strains, locus YKL068W, hits give low values 1 | S. cerevisiae deletion strains, locus YKL085W, strain MDH1 (second series), hits give low values 1.01 | S. cerevisiae deletion strains, locus YKL085W, strain MDH1, hits give low values 1.01 | S. cerevisiae deletion strains, locus YKL160W, strain elf1, hits give low values 0.981 | S. cerevisiae deletion strains, locus YKL190W, strain CNB1, hits give low values 0.993 | S. cerevisiae deletion strains, locus YKR001C, strain vps1, hits give low values 1.02 | S. cerevisiae deletion strains, locus YKR026C, strain gcn3, hits give low values 0.977 | S. cerevisiae deletion strains, locus YKR091W, strain srl3, hits give low values 0.955 | S. cerevisiae deletion strains, locus YLL001W, strain dnm1, hits give low values 0.987 | S. cerevisiae deletion strains, locus YLL026W, hits give low values 0.984 | S. cerevisiae deletion strains, locus YLL041C, strain sdh2, hits give low values 0.971 | S. cerevisiae deletion strains, locus YLR027C, strain aat2, hits give low values 0.973 | S. cerevisiae deletion strains, locus YLR039C, strain RIC1, hits give low values 1 | S. cerevisiae deletion strains, locus YLR058C, strain SHM2, hits give low values 1 | S. cerevisiae deletion strains, locus YLR102C, strain apc9, hits give low values 1.01 | S. cerevisiae deletion strains, locus YLR113W, strain HOG1, hits give low values 0.997 | S. cerevisiae deletion strains, locus YLR221C, strain rsa3, hits give low values 0.978 | S. cerevisiae deletion strains, locus YLR258W, strain gsy2, hits give low values 0.978 | S. cerevisiae deletion strains, locus YLR262C, strain YPT6 (second series), hits give low values 0.964 | S. cerevisiae deletion strains, locus YLR262C, strain YPT6, hits give low values 1.01 | S. cerevisiae deletion strains, locus YLR268W, strain sec22, hits give low values 1.02 | S. cerevisiae deletion strains, locus YLR320W, strain mms22, hits give low values 0.98 | S. cerevisiae deletion strains, locus YLR330W, strain CHS5, hits give low values 1.01 | S. cerevisiae deletion strains, locus YLR342W, strain FKS1 (second series), hits give low values 1.01 | S. cerevisiae deletion strains, locus YLR342W, strain FKS1, hits give low values 0.982 | S. cerevisiae deletion strains, locus YLR357W, strain rsc2, hits give low values 0.932 | S. cerevisiae deletion strains, locus YLR370C, strain arc18, hits give low values 0.97 | S. cerevisiae deletion strains, locus YLR371W, strain rom2, hits give low values 1.02 | S. cerevisiae deletion strains, locus YLR384C, strain iki3, hits give low values 0.981 | S. cerevisiae deletion strains, locus YLR418C, strain cdc73, hits give low values 1.02 | S. cerevisiae deletion strains, locus YML016C, strain PPZ1, hits give low values 1.01 | S. cerevisiae deletion strains, locus YML032C, strain rad52, hits give low values 1 | S. cerevisiae deletion strains, locus YML120C, strain ndi1, hits give low values 0.975 | S. cerevisiae deletion strains, locus YML124C, strain tub3, hits give low values 1.02 | S. cerevisiae deletion strains, locus YMR058W, strain fet3, hits give low values 0.966 | S. cerevisiae deletion strains, locus YMR078C, strain ctf18, hits give low values 1.02 | S. cerevisiae deletion strains, locus YMR125W, strain sto1, hits give low values 0.941 | S. cerevisiae deletion strains, locus YMR129W, hits give low values 0.959 | S. cerevisiae deletion strains, locus YMR205C, strain PFK2, hits give low values 0.984 | S. cerevisiae deletion strains, locus YMR223W, strain ubp8, hits give low values 1.03 | S. cerevisiae deletion strains, locus YMR231W, strain pep5, hits give low values 0.984 | S. cerevisiae deletion strains, locus YMR263W, strain SAP30, hits give low values 1 | S. cerevisiae deletion strains, locus YMR307W, strain GAS1, hits give low values 0.979 | S. cerevisiae deletion strains, locus YNL067W, strain RPL9B, hits give low values 0.995 | S. cerevisiae deletion strains, locus YNL071W, strain lat1, hits give low values 0.974 | S. cerevisiae deletion strains, locus YNL183C, strain NPR1, hits give low values 0.973 | S. cerevisiae deletion strains, locus YNL209W, strain ssb2, hits give low values 0.971 | S. cerevisiae deletion strains, locus YNL233W, strain BNI4, hits give low values 1 | S. cerevisiae deletion strains, locus YNL248C, strain rpa49, hits give low values 0.961 | S. cerevisiae deletion strains, locus YNL250W, strain rad50, hits give low values 1.02 | S. cerevisiae deletion strains, locus YNL271C, strain bni1, hits give low values 1.01 | S. cerevisiae deletion strains, locus YNL298W, strain CLA4, hits give low values 1.02 | S. cerevisiae deletion strains, locus YNL307C, strain MCK1, hits give low values 1.03 | S. cerevisiae deletion strains, locus YNL322C, strain KRE1 (second series), hits give low values 0.963 | S. cerevisiae deletion strains, locus YNL322C, strain KRE1, hits give low values 1 | S. cerevisiae deletion strains, locus YNR049C, strain mso1, hits give low values 0.95 | S. cerevisiae deletion strains, locus YNR052C, strain pop2, hits give low values 1.01 | S. cerevisiae deletion strains, locus YOL012C, strain htz1 1.18 | S. cerevisiae deletion strains, locus YOL147C, strain pex11, hits give low values 1.02 | S. cerevisiae deletion strains, locus YOR001W, strain rrp6, hits give low values 0.972 | S. cerevisiae deletion strains, locus YOR061W, strain CKA2, hits give low values 1 | S. cerevisiae deletion strains, locus YOR069W, strain VPS5, hits give low values 0.997 | S. cerevisiae deletion strains, locus YOR070C, strain gyp1, hits give low values 0.988 | S. cerevisiae deletion strains, locus YOR080W, strain dia2, hits give low values 0.951 | S. cerevisiae deletion strains, locus YOR083W, strain WHI5, hits give low values 0.988 | S. cerevisiae deletion strains, locus YOR106W, strain vam3, hits give low values 0.978 | S. cerevisiae deletion strains, locus YOR136W, strain idh2, hits give low values 1.01 | S. cerevisiae deletion strains, locus YOR144C, strain elg1, hits give low values 1.01 | S. cerevisiae deletion strains, locus YOR184W, strain ser1, hits give low values 1.03 | S. cerevisiae deletion strains, locus YOR231W, strain MKK1, hits give low values 1.02 | S. cerevisiae deletion strains, locus YOR265W, strain rbl2, hits give low values 0.977 | S. cerevisiae deletion strains, locus YOR270C, strain vph1, hits give low values 0.935 | S. cerevisiae deletion strains, locus YOR290C, strain snf2, hits give low values 0.953 | S. cerevisiae deletion strains, locus YOR316C, strain cot1, hits give low values 1.02 | S. cerevisiae deletion strains, locus YPL051W, strain arl3, hits give low values 0.985 | S. cerevisiae deletion strains, locus YPL055C, strain LGE1, hits give low values 0.998 | S. cerevisiae deletion strains, locus YPL078C, strain atp4, hits give low values 0.984 | S. cerevisiae deletion strains, locus YPL106C, strain sse1, hits give low values 0.944 | S. cerevisiae deletion strains, locus YPL240C, strain hsp82, hits give low values 0.979 | S. cerevisiae deletion strains, locus YPL241C, strain CIN2, hits give low values 0.99 | S. cerevisiae deletion strains, locus YPL256C, strain CLN2, hits give low values 1.06 | S. cerevisiae deletion strains, locus YPR119W, strain clb2, hits give low values 1.01 | S. cerevisiae deletion strains, locus YPR141C, strain kar3, hits give low values 1.01 | S. cerevisiae deletion strains, locus YPR163C, strain tif3, hits give low values 1.02 | S. cerevisiae deletion strains, locus YPR167C, strain met16, hits give low values 1.02 | S. cerevisiae deletion strains, strain wtn01, hits give low values 1.04 | S. cerevisiae strains, strain wild type, hits give low values 0.983
